Compounds without any hit were thinned out: in the full panel of roughly 83,000, 20% have a hit.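 Interpretation: 100, growth as untreated; towards 0, rising growth inhibition; 0, no net growth; 0 to -100, cell death. Compounds scoring below 10 were considered active.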 Unmarked numbers belong to inactive results. Activity calls are given as the source filed them.

What all share (assay): NCI-60 one-dose screen, 48 h (100 = growth as untreated, 0 = no growth, -100 = all killed)
Holding throughout (conditions): 10 µM unless noted

For assay [1], the system named is NCI-H23 lung.
Assay [2] deals with NCI-H322M lung.
The test system of assay [3] is HOP-62 NSCLC.
Assay [4] relates to NCI-H460 lung.
Assay [5] has as its system HOP-92 NSCLC.
Assay [6] relates to NCI-H522 lung.
For assay [7], the system named is A549/ATCC NSCLC.
The test system of assay [8] is 786-0 renal.
Assay [9] deals with COLO 205 colon.
For assay [10], the system named is DU-145 prostate.
Assay [11] has as its system K-562 leukemia.
In assay [12] the test system is MALME-3M melanoma.
For assay [13], the system named is MDA-MB-231 breast.
Assay [14] concerns SF-268 CNS.
Assay [15] deals with SF-295 CNS.
For assay [16], the system named is SF-539 CNS.
For assay [17], the system named is RXF 393 renal.
In assay [18] the test system is UACC-257 melanoma.
Assay [19] has as its system M14 melanoma.

For the compound `O=C(N/N=C/c1ccc(Cl)cc1)c1cc(-c2cc3ccccc3o2)nn1-c1ccccc1`, the growth was 92% in [1]; 96.7% in assay [2]; 97.3% in assay [3]; 106% in [4]; -16.5% (active) in [5]; 77.9% in [6]. The growth in [7] was 97.9%; in assay [8] it was 95.1%; in assay [9], 96.1%; in assay [10], 87%; in [11] it was 91.1%; in assay [12], 105%. The growth in assay [13] was 92.5%; in [14], 108%; in [15], 107%; in assay [16], 84.9%.

On to `Cc1cc(C(=O)NOCCO)c(Nc2ccc(I)cc2F)n(C)c1=O`, for which the growth was 25.9% in assay [1]; 19.8% in [2]; 38.9% in assay [3]; 66.6% in assay [4]; -21.5% (active) in [5]; 55% in [6]. Also, the growth is 32.8% in [7]; 71.3% in [8]; 4.04% (active) in assay [9]; 69.8% in assay [10]; 34.2% in assay [11]; -4.71% (active) in [12]. Moreover, the growth in assay [13] was 40.7%; in assay [17], 27.3%; in assay [14], 78.9%; in assay [15], 84%; in [16], 60.8%; in [18] it was -19.6% (active). For the same compound, the growth in assay [19] was 7.71% (active).

As for `Cc1ncc(-c2ccnc(Nc3ccc(S(C)(=O)=O)cc3)n2)n1C(C)C`, the growth was -33.8% (active) in assay [1]; -10.8% (active) in assay [2]; -14% (active) in assay [3]; -17.2% (active) in assay [4]; -4.8% (active) in assay [5]; -24.9% (active) in [6]. Besides, the growth was 1.7% (active) in [7]; 4.84% (active) in assay [8]; 4.62% (active) in assay [10]; 3.66% (active) in assay [11]; -47.7% (active) in assay [12]; -8.39% (active) in assay [13]. The growth in assay [17] was -50.9% (active); in [14], 3.67% (active); in [15], -0.591% (active); in assay [16], -65.4% (active); in [18], -28.3% (active).

For the compound `Cc1cc(N(CCNc2ccnc3cc(Cl)ccc23)Cc2ccc3c(c2)OCO3)nc(N2CCCC2)n1`, the growth in [1] was 20.8%; in assay [2] it was 13.5%; in assay [4] it was -9.96% (active); in assay [5], 60.5%; in assay [6] it was -28.7% (active); in assay [7], 8.39% (active). The growth is -92% (active) in assay [8]; -78.2% (active) in assay [9]; 29.7% in [10]; -33.2% (active) in assay [11]; -72.8% (active) in [12]; -8.4% (active) in assay [13]. The growth in assay [17] is -70.7% (active); in assay [14] it was 22.8%; in assay [15], -65.3% (active); in assay [16], -93.3% (active); in assay [19], -78.2% (active).

Regarding `CO[C@H]1C[C@@H]2CC[C@@H](C)[C@@](O)(O2)C(=O)C(=O)N2CCCC[C@H]2C(=O)O[C@H]([C@H](C)C[C@@H]2CC[C@@H](OP(C)(C)=O)[C@H](OC)C2)CC(=O)[C@H](C)/C=C(\C)[C@@H](O)[C@@H](OC)C(=O)[C@H](C)C[C@H](C)\C=C/C=C/C=C/1C`, the growth is 57.5% in assay [1]; 54.5% in assay [2]; 28.5% in assay [3]; 40.4% in assay [4]; 36.2% in assay [5]; 31.8% in assay [6]. Further, the growth in assay [7] was 34.6%; in [8], 53.3%; in assay [9], 52.6%; in assay [10], 46%; in [11], 48.4%; in assay [12], 40.4%. Further, the growth is 71.7% in [13]; 18.9% in assay [17]; 62.9% in assay [14]; 23.5% in assay [15]; 41.8% in assay [16]; 30.7% in [18]. Besides, the growth in assay [19] is 66.4%.

Take `O=C(Nc1ccc(Nc2ncnc3sc4c(c23)CCOC4)cc1)Nc1ccc(Cl)c(C(F)(F)F)c1`: the growth in [1] is 86%; in [2] it was 102%; in [3], 116%; in assay [4], 99.7%; in assay [5], 89%; in assay [6], 66.5%. The growth is 99.3% in assay [7]; 107% in assay [8]; 104% in assay [9]; 96.1% in assay [10]; 88.5% in assay [11]; 88.7% in assay [12]. Besides, the growth in assay [13] is 95.2%; in assay [17] it was 98.9%; in assay [14], 99.4%; in assay [15] it was 83.1%; in assay [16], 63.8%; in assay [18] it was 105%.

For the compound `COc1c(OCCCN2CCOCC2)ccc2c3n(c(=NC(=O)c4cnc(N)nc4)nc12)CCN3`, the growth was 20.6% in assay [1]; -12.6% (active) in [2]; 12.4% in assay [3]; 9.88% (active) in assay [4]; -14.6% (active) in assay [5]; 9.59% (active) in assay [6]. Further, the growth in assay [7] is -5.58% (active); in [8] it was -4.92% (active); in [9], -18.6% (active); in assay [10] it was 21.8%; in [11] it was 21.8%; in assay [12], -21.2% (active). The growth in assay [13] was 17.1%; in assay [17], -40.7% (active); in [14], 24.6%; in [15] it was -15.4% (active); in [16], -51.5% (active); in assay [18] it was -13.8% (active). Besides, the growth in [19] is 10.4%.

For `Cn1cc(-c2ncnc3ccc(-c4cnc(Cl)c(NS(C)(=O)=O)c4)cc23)c2ccccc21`, the growth in assay [1] is 29.7%; in assay [2] it was 0.878% (active); in assay [3], 16.2%; in assay [4], 8.88% (active); in assay [5], -8.63% (active); in assay [6] it was 17%. Further, the growth in assay [7] is 6.57% (active); in assay [8] it was 12%; in assay [9], 16.4%; in assay [10] it was 25.2%; in assay [11], 48.4%; in [12] it was -13.6% (active). Also, the growth in assay [13] was 27.9%; in assay [17], -26.7% (active); in assay [14] it was 27.5%; in assay [15], -9.66% (active); in [16], -11.1% (active); in assay [18], 5.53% (active). For the same compound, the growth in assay [19] was 9.65% (active).
